# Source: PubChem (National Center for Advancing Translational Sciences (NCATS))
# Compounds with a hit are over-represented: about 18% of the library has one in this group of screens.
# TDP1 cell noCPT – qHTS for Inhibitors of human tyrosyl-DNA phosphodiesterase 1 (TDP1): qHTS in cells in absence of CPT. DT40 Tdp1-/- hTDP1 cells, no CPT, ATP luminescence, 48 h. Potency, µM (doses to about 46.2 µM), for the others: top-dose activity change, negative = growth inhibition, most hits filed as inhibitors. hit rate 15% among 420,000. AID 686978, 2013; also: potency is read from the fitted curve at half-maximal effect; nearly all actives have a fitted effect of over 55% in size
#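 Stably hTDP1-transfected Tdp1-null chicken DT40 cells were treated with library compounds minus camptothecin and grown for at least 48 hr at 37 °C, after which cellular ATP was quantified by luminescence.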
# TDP1 cell CPT – qHTS for Inhibitors of human tyrosyl-DNA phosphodiesterase 1 (TDP1): qHTS in cells in presence of CPT; chicken DT40 Tdp1-/-;hTDP1 cells + 20 nM CPT, ATP luminescence, 48 h; Potency, µM (top dose mostly 46.2 µM), inactives show at the highest dose activity change, negative = growth inhibition, most hits filed as inhibitors; hit rate 12% among 420,000; AID 686979, 2013; also: potency is read from the fitted curve at half-maximal effect; nearly all actives have a fitted effect of over 55% in size
#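 Cell growth measured by CellTiter-Glo luminescence after a minimum 48 h, 37 C compound exposure with 20 nM CPT in Tdp1-knockout DT40 cells stably expressing hTDP1, seeded 400/well; qHTS titration format.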
# LDHA inh – qHTS assay for inhibitors of human lactate dehydrogenase; L-lactate dehydrogenase A chain (Homo sapiens), P00338; purified LDHA, NADH/diaphorase-resazurin fluorescence; active compounds read low; activity change, % (values are at about 110 or 230 µM); hit rate 0.15% among 480,000; in the data active = activity change below about -30%; inconclusive = mostly about -25% to -30%;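 also: plate controls were DMSO wells for no effect and wells without enzyme for full effect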
#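 Enzyme activity of human lactate dehydrogenase 5 (2 nM; 0.06 mM NADH, 0.2 mM pyruvate, 5 min, RT) is measured via a resazurin/diaphorase fluorescence readout of residual NADH.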
# RORgamma inh – qHTS for inhibitors of ROR gamma transcriptional activity; Nuclear receptor ROR-gamma (Mus musculus), P51450; Drosophila S2 Gal4-RORgamma UAS-luciferase reporter, 20 h; Potency, µM (doses to about 53.6 µM), without a hit: at the top dose activity change, negative = inhibition, usual class: inhibitors; hit rate 5.4% among 310,000; also: potency is read from the fitted curve at half-maximal effect; nearly all actives have a fitted effect of over 60% in size
# Target sequence (P51450 whole entry, looked up, the tested form may be a part): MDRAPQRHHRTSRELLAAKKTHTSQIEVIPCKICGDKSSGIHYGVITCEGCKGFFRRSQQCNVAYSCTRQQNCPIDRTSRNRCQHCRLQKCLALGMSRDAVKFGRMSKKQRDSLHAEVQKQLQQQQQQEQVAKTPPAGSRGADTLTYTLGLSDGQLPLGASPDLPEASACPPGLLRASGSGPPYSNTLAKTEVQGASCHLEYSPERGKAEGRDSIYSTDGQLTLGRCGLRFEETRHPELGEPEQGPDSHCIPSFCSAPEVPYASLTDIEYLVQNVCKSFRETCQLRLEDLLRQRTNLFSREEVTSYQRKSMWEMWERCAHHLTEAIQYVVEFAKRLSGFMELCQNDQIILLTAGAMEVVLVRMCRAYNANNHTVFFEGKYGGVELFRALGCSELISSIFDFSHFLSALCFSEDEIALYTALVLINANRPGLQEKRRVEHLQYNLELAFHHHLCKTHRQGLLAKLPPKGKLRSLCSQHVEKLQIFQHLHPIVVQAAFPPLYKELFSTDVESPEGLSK
#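 Drosophila S2 cells stably expressing Gal4-DBD/mouse RORγ fusion under metallothionein promoter plus UAS-luciferase; compound 1 h, then 700 uM CuSO4 induction for 20 h at ambient temperature; inhibition read as reduced luminescence.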
# IL-1B inflam inh – qHTS for Inhibitors of Inflammasome Signaling: IL-1-beta AlphaLISA Primary Screen; activity change, % at 57.5 µM; THP-1 LPS/ATP IL-1B secretion, AlphaLISA, 16 h; active compounds read low; hit rate 4.7% among 360,000; in the data active = activity change below about -50%; inconclusive = mostly about -30% to -49%
#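 Secreted IL-1B measured by AlphaLISA bead assay after 16 h compound exposure of THP-1 cells; compounds (final up to 57.5 uM) added 1 h before LPS (250 ng/mL) and ATP (1.25 mM) stimulation; lower signal means less secretion.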
# VP16 counter – VP16 counterscreen qHTS for inhibitors of ROR gamma transcriptional activity; Drosophila S2 Gal4-VP16 UAS-luciferase, luminescence, 20 h; Potency, µM (top dose mostly 53.6 µM), for inactives: at the top dose activity, negative = inhibition, hits mostly inhibitors; hit rate 3.5% among 310,000; AID 2546, 2010;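 also: Gal4-VP16 expression switched on by copper sulfate through the metallothionein promoter; potency is read from the fitted curve at half-maximal effect; nearly all actives have a fitted effect of over 50% in size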
# Active calls of the source: *; u = inconclusive; x = not tested or not shown; ! = a repeat was not active; [ ] = remark or other dose. Unless noted, calls follow the shape of the dose curve; as a rule, active = well fitted curve in the direction sought with a large enough effect; inconclusive = small, poorly fitted or top-dose-only effect, or another doubt; inactive = no such curve, though single readings can be large; an effect the other way counts as inactive or inconclusive. Unless noted, % is scaled to controls: 0 for no effect and ±100 for the full control effect.
SMILES,TDP1 cell noCPT,TDP1 cell CPT,LDHA inh,RORgamma inh,IL-1B inflam inh,VP16 counter
Cc1ccccc1CNC(=O)C(=O)NCCC1CCCCN1S(=O)(=O)c1cccs1 (stereo unspecified),u,18.4µM*,-6.0,x,-23.5,x
COc1ccc(C(=O)Oc2ccc(/C=N/NC(=O)c3ccccc3OC)cc2[N+](=O)[O-])cc1,-22.6%,-17.4%,-2.5,u,19.9,-1.1%
CCOc1ccccc1NC(=O)C(=O)/C=C(\O)c1cc(OC)ccc1OC,5.17µM*,5.8µM*,3.5,u,76.5,u
Cc1ccc(C(=O)NC(=S)Nc2ccccc2N2CCOCC2)cc1C,u,25.9µM*,-2.9,4.47µM*,-2.8,7.94µM*
Cc1ccc(-c2c3c(=O)n(C)c(=O)n(C)c3c3cnc4ccccc4n23)cc1,-14.1%,-14.0%,-12.0,x,x,x
c1ccc(-c2cc(NCCN3CCCCC3)c3ccccc3n2)cc1,16.4µM*,23.1µM*,-6.1,-14.5%,-99.3*,-16.1%
COc1cccc(-c2nn(C)c3sc(C(=O)N4CCN(c5cccc(C(F)(F)F)c5)CC4)cc23)c1,25.9µM*,16.4µM*,0.6,x,x,x
COc1cc(Cl)c(C)cc1NC(=O)C1CCN(c2nc3ccccc3n3cccc23)CC1,16.4µM*,u,-2.1,x,x,x
CCOC(=O)C1=C(C)N(C)C(=S)NC1c1c(OCC)ccc2ccccc12 (stereo unspecified),-93.6%,u,5.7,2.82µM*,24.1,17.8µM*
CCC1Nc2ncnc(N3CCCCC3)c2N(Cc2ccc(Br)cc2)C1=O (stereo unspecified),-25.6%,u,-9.2,x,-1.1,x
CC1=C(c2ccc(C)c(C)c2)S(=O)(=O)N=C1N1CCC(C(=O)Nc2ccc(Cl)cc2)CC1,14.6µM*,16.4µM*,1.8,x,x,x
Cc1c(-c2ccccc2)nc2ccccc2c1C(=O)NCc1cccs1,16.4µM*,u,-5.7,44.6%,-5.8,2.9%
Cc1cc(C)cc(NC(=O)Nc2nnc(N(C)C3CCCCC3)s2)c1,u,14.6µM*,-0.9,x,x,x
CC(=O)CC1c2cc(F)ccc2C=C(c2ccsc2)N1c1ccc(C#CC2(O)CCCCC2)cc1 (stereo unspecified),23.1µM*,u,18.1,x,-5.7,x
COc1ccc2c(c1OC)C(=O)OC2Nc1nc(-c2cc3cc(Br)ccc3oc2=O)cs1 (stereo unspecified),u,u,-8.7,21.7%,-56.0*,3.1%
Cc1ccc(S(=O)c2snnc2C)cc1 (stereo unspecified),-10.4%,-4.7%,-7.7,4.5%,-17.9,-6.0%
CCOC(=O)c1c(NC(=O)c2ccc(S(=O)(=O)N3CCOCC3)cc2)sc2c1CCN(C(C)C)C2,8.2µM*,u,-11.3,0.7%,u,-1.2%
Cc1ccccc1C(=O)N1CCN(c2ccc([N+](=O)[O-])c(NCc3ccco3)c2)CC1,u,u,3.6,21.1%,-10.9,-6.0%
COc1cccc(-c2cnc(C(O)c3ccc(C(C)(C)C)cc3)[nH]2)c1 (stereo unspecified),18.4µM*,u,-6.9,x,-26.5,x
O=C(Nc1cccc(C(F)(F)F)c1)Nc1ccc(N2CCCC2)c(S(=O)(=O)Nc2ccccc2Cl)c1,2.91µM*,3.26µM*,-5.0,u,-70.7*,11.2µM*
Cc1ccc(Cl)cc1N1CCN(C(=O)c2cn(C3CCCCC3)c(=O)c3c2c2ccccc2n3C)CC1,18.4µM*,23.1µM*,-0.8,x,x,x
Cc1cc(=O)oc2cc(OCC(=O)NCCCn3ccnc3)c(Cl)cc12,x,x,-3.4,x,x,x
COP(=O)(OC)c1nc(-c2cccc3ccccc23)oc1NCc1ccccc1,18.4µM*,16.4µM*,-1.8,28.9%,-22.5,u
O=C(CSC1CN(C(c2ccccc2)c2ccccc2)C1)N/N=C/c1ccccc1,u,16.4µM*,2.9,-0.7%,-22.8,-1.1%
O=C(NC1CCC(c2ccccc2)CC1)c1ccc(Cl)nc1 (stereo unspecified),x,x,11.8,x,x,x
SMILES,TDP1 cell noCPT,TDP1 cell CPT,LDHA inh,RORgamma inh,IL-1B inflam inh,VP16 counter
CC(C)NC[C@H](O)c1ccc(O)c(O)c1,8.41µM*!,4.73µM*!,8.0,u,-21.2,-14.1%
Cc1ccc(NC(=O)Cn2nc3c(cc2=O)CCCC3)c(Cl)c1,x,x,3.0,x,x,x
CCCNC(C)c1cc2ccccc2o1 (stereo unspecified),x,x,8.7,x,x,x
CC(=O)c1ccc(-n2c(=O)[nH]c(=O)c3c(N)c(C(=O)c4ccc(Cl)cc4)sc32)cc1,3.66µM*,u,-5.4,-3.4%,179.4,u
Cc1nn(-c2ccccc2)cc1C(=O)N1CCC(C(C)C(=O)NCc2ccc3c(c2)OCO3)CC1 (stereo unspecified),x,x,-0.9,x,x,x
COc1cc(/C=C/C(=O)N2CCCN(C(=O)/C=C/c3cc(OC)c(OC)c(OC)c3)CC2)cc(OC)c1OC,u,1.8%,-2.2,-6.6%,-10.8,25.0%
CCCC1=NN(C(=O)CSCc2ccccc2Cl)C(O)(C(F)(F)F)C1 (stereo unspecified),x,x,12.6,x,x,x
O=C(Cn1ccc2ccccc2c1=O)NCCC(=O)N1CCN(c2ccccc2)CC1,-11.1%,-5.6%,-4.4,1.4%,-2.9,-1.4%
Cc1ccccc1OCC(=O)Nc1ccccc1C(=O)OCc1cc(=O)n2c(C)csc2n1,4.61µM*,2.59µM*,-0.1,x,x,x
CCn1c(/C=C/c2cc(Br)ccc2O)nc2ccccc2c1=O,u,u,-7.6,u,-57.6*,-9.5%
COc1cc(C2Nc3ccc4ncccc4c3C3=C2C(=O)CCC3)cc(OC)c1O (stereo unspecified),5.17µM*,5.17µM*,29.0,2.82µM*,22.9,13.4%
c1ccc(CN2CCC(NC3CCCC3)CC2)cc1,x,x,4.7,x,x,x
CC(C)=CCC12Oc3cc(O)ccc3C1(O)Oc1cc3c(c(O)c1C2=O)C=CC(C)(C)O3 (stereo unspecified),u,25.9µM*,7.4,x,-1.2,x
CCc1ccc(C(=O)c2cn(Cc3ccc(F)cc3)c3cc(OC)c(OC)cc3c2=O)cc1,6.51µM*,5.8µM*,-0.4,x,x,x
CCOc1ccccc1NC(=O)C(OC(=O)c1ccc(CC)cc1)c1ccccc1 (stereo unspecified),u,16.4µM*,3.1,33.9%,3.9,-14.5%
O=C(COc1cccc2cccnc12)N/N=C/c1cccn1-c1ccc(F)cc1,u,u,3.2,17.2%,-88.9*,0.2%
CCC(=O)c1ccc(OCC(O)CNC(C)c2ccccc2)cc1 (stereo unspecified),u,u,-9.4,-40.3%,2.9,-5.4%
